Assay outcomes: PubChem BioAssay, National Center for Advancing Translational Sciences (NCATS)
Rows were chosen to be rich in hits. Some 21% of all compounds tested hit in one or more screens of this group.
Pf growth 96h: inhibits malaria parasite growth, 96 h; P. falciparum luciferase reporter growth, 96 h; Potency, µM (titrated, usually from 28.7 µM), hits mostly inhibitors; 320,000 compounds, 6.9% hits; AID 504834
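Compounds incubated with erythrocytes infected by luciferase-expressing P. falciparum (2% hematocrit, 0.05% parasitemia final) for 96 hours, 37 C in 5% CO2. Growth inhibition scored as decreased luciferase luminescence.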
Cycloheximide cs: affects cycloheximide protein synthesis inhibition readout, counter-screen | AID 2314 | 300,000 compounds, 12% hits | max response, % | cell reporter, cycloheximide protein synthesis inhibition counterscreen; in the data active = max response mostly above about 13%, no sharp cut-off; inactive = mostly below about 14%; note: read at 38.3 µM for the half of the compounds with a filed dose
Shiga inhibitor: blocks Shiga toxin action in Vero cells. 290,000 compounds, 9.2% hits. Vero cells, Shiga toxin protein synthesis inhibition reporter. inhibition, % at 38.7 µM; in the data active = inhibition mostly above about 28%, no sharp cut-off; inactive = mostly below about 43%
AMA1-RON2 inh: disrupts binding of P. falciparum AMA1 to RON2 | AlphaScreen AMA1-biotinylated RON2 peptide binding | Potency, µM (highest dose often 58.2 µM), hits mostly inhibitors | 360,000 compounds, 0.2% hits | AID 720542; note: nearly all actives have a fitted effect of over 45% in size
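AMA1 (3D7) with his tag at 25 nM final met compounds first, then biotinylated RON2 peptide at 25 nM; detection used donor plus acceptor beads, 10 µg/mL apiece, read by AlphaScreen after 30 min at room temperature.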
Pf growth 48h: inhibits P. falciparum growth in the first generation, 48 h. Potency, µM (doses to about 28.7 µM), most hits filed as inhibitors. P. falciparum luciferase growth in erythrocytes, 48 h. 310,000 compounds, 5.9% hits
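Compounds are pin-transferred into medium, infected erythrocytes (2% hematocrit, 0.1% parasitemia final) are added, and plates sit one parasite generation at 37 C in 5% CO2. Detection reagent is then added and luminescence measured.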
HCV inhibitor: HCV inhibition. Huh7.5.1 HCVcc-Cre infection, luciferase reporter, 44 h. Potency, µM (highest dose often 41.8 µM), hits mostly inhibitors. 340,000 compounds, 3.4% hits
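Infectious HCV cell culture screen: compound-treated cells (1,000/well, pre-plated 4 h) are infected with HCVcc-Cre at roughly 0.5 moi and grown 44 h. Infection is quantified by luciferase signal after 15 min substrate incubation at room temperature.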
Of the large screens only hits and unclear results are named; the others gave an inactive call. Unless noted, calls come from the whole dose curve; as a rule, active = well fitted curve in the direction sought with a large enough effect; inconclusive = small, poorly fitted or top-dose-only effect, or another doubt; inactive = no such curve, though single readings can be large; an effect the other way counts as inactive or inconclusive.

NC(=O)c1cn(C2OC(CO)C(O)C2O)c2ncnc(N)c12 (centres undefined)	Pf growth 96h 0.117µM, Pf growth 48h 0.104µM, HCV inhibitor inconclusive
O=C(O)CCC(=O)Nc1cc(C(F)(F)F)cc(C(F)(F)F)c1	Pf growth 48h inconclusive
COc1ccc(Nc2nc(NCc3ccco3)nc(N3CCOCC3)n2)cc1	Pf growth 96h inconclusive, Pf growth 48h inconclusive, HCV inhibitor inconclusive
CCN(CC)C(=O)Cn1cc(S(=O)(=O)CC(=O)Nc2ccc(F)cc2)c2ccccc21	none (no result: Pf growth 96h, Cycloheximide cs, Shiga inhibitor, Pf growth 48h)
CCC(=O)NCCc1nc2cc(NC(=O)c3ccc(Cl)cc3)ccc2n1C	Cycloheximide cs 52, Shiga inhibitor 64
O=C1CC(N2CCN(Cc3ccccc3)CC2)C(=O)N1c1ccc2c(c1)OCCO2 (centres undefined)	Cycloheximide cs 21, Shiga inhibitor 43 (no result: Pf growth 96h)
Nc1c(C(=O)NCC2CCCO2)c2nc3ccccc3nc2n1Cc1ccco1 (centres undefined)	Pf growth 48h 9.3µM
O=C(NCc1ccc(F)cc1)N1CCc2ccccc2C1	Cycloheximide cs 36
CCOC(=O)CSC1=NC(=O)/C(=C\c2ccc(OC(C)=O)cc2)S1	Cycloheximide cs 28, Shiga inhibitor 120, HCV inhibitor inconclusive
O=C(Cn1ncc2c3ccccc3n(Cc3ccc(F)cc3)c2c1=O)N1CCN(c2ncccn2)CC1	Pf growth 48h 9.3µM, HCV inhibitor inconclusive
CC(=O)Nc1ccc(C=NNC(=O)C2CC2)cc1	AMA1-RON2 inh inconclusive (no result: Pf growth 96h, Cycloheximide cs, Shiga inhibitor, Pf growth 48h)
Cc1cc2c(c(=O)o1)C1O[C@](c3ccsc3)(Cc3cc(C#N)ccc31)O2	Pf growth 96h inconclusive, Pf growth 48h inconclusive (no result: AMA1-RON2 inh, HCV inhibitor)
Cc1ccc(N2CCN(c3ccc(C)cc3)C(CC(=O)O)C2=O)cc1 (centres undefined)	Pf growth 96h inconclusive, Cycloheximide cs 9.2, Pf growth 48h 12µM
Cc1ccc(N=Cc2c(O)c3ccccc3n(C)c2=O)cc1	Cycloheximide cs 14
O=C(Cc1ccccc1)Nc1ccccc1C(=O)NCC1CCCO1 (centres undefined)	Pf growth 96h 13µM
Cc1ccc(NNC(=O)C(=O)N2CCCCC2)cc1	none
COc1ccc(CN(CCN(C)C)Cc2ccccc2)c(OC)c1	AMA1-RON2 inh inconclusive, Pf growth 48h 13.1µM (no result: Pf growth 96h)
CCCOC(=O)c1ccc(NC(=O)CC(C)(C)C)cc1	Cycloheximide cs 34, Shiga inhibitor 54
Cc1c(CN2CCC(CO)(Cc3cccc(C(F)(F)F)c3)CC2)c2ccccc2n1C	Pf growth 96h inconclusive, Pf growth 48h 3.7µM, HCV inhibitor inconclusive
CCOC(=O)c1cc2c(=O)n3cccc(C)c3nc2n(C)c1=N	none (no result: AMA1-RON2 inh, HCV inhibitor)
c1cncc(Nc2nc(-c3ccncc3)cs2)c1	HCV inhibitor inconclusive (no result: Pf growth 96h)
COCCCNC(=S)N1CCN(c2nc(-c3ccccc3)cs2)CC1	Pf growth 96h inconclusive, HCV inhibitor 13µM
CCC(COC)NC(=O)c1ccc(OC)c(OC2CCN(C(C)=O)CC2)c1 (centres undefined)	none
CCNC(=O)/C(C#N)=C/c1c(N2CCCCCC2)nc2c(C)cccn2c1=O	Pf growth 96h 13µM, Pf growth 48h inconclusive, HCV inhibitor inconclusive
CN(C(=O)CN1C(=O)S/C(=C\c2ccccc2)C1=O)C1CCS(=O)(=O)C1 (centres undefined)	Pf growth 96h 13µM
O=C(NCC1CCCO1)C(=O)N/N=C/c1cc(Cl)ccc1O (centres undefined)	Pf growth 48h inconclusive
O=C(Nc1ccc(F)cc1)C(c1cc2ccccc2o1)N1CCN(CC(=O)N2CCCC2)CC1 (centres undefined)	none (no result: Pf growth 96h, Cycloheximide cs, Shiga inhibitor, Pf growth 48h, HCV inhibitor)
COC(=O)[C@]12CCCCC=C1N(Cc1cccc3ccccc13)C(=O)[C@H](CC(=O)NCCC(C)C)C2	none (no result: Pf growth 96h, Cycloheximide cs, Shiga inhibitor, Pf growth 48h, HCV inhibitor)
COc1ccccc1OCCNC(=O)c1ccccc1OCc1c(C)noc1C	Pf growth 96h inconclusive (no result: Cycloheximide cs, Shiga inhibitor)
CCOC(=O)N1CCC(Nc2c(N3CCN(c4cc(Cl)ccc4C)CC3)c(=O)c2=O)CC1	Pf growth 96h 4.65µM, HCV inhibitor 10µM (no result: Pf growth 48h)
CC(Oc1cccc(Cl)c1)C(=O)Nc1ccccc1N1CCCCC1 (centres undefined)	Pf growth 96h 12µM, Pf growth 48h 5.9µM (no result: Cycloheximide cs, Shiga inhibitor)
CC[C@H]1O[C@H](C)CC2=C1C(=O)OC(C)(C)O2	none (no result: Pf growth 96h, Cycloheximide cs, Shiga inhibitor, Pf growth 48h, HCV inhibitor)
Cc1nn(-c2ccccc2)c(C)c1C(=O)N1CCN(S(=O)(=O)c2ccccc2)CC1	Pf growth 96h inconclusive, Pf growth 48h inconclusive (no result: Cycloheximide cs, Shiga inhibitor)
C=CCn1c(=O)c2ccc(C(=O)NCc3ccccc3)cc2n(Cc2ccc(C)cc2)c1=O	Pf growth 96h 2.3µM
O=C(O)c1cccc(N/N=C/C2=C(Cl)c3cc(Cl)ccc3SC2)c1	Pf growth 96h 8.3µM, Cycloheximide cs 65, Shiga inhibitor 129
COc1ccccc1CN1CC(C(=O)NCc2cccnc2)CC1=O (centres undefined)	Pf growth 96h 2.1µM
O=C(Nc1nncs1)c1cc2c(s1)CCC2	Cycloheximide cs 20.9, Shiga inhibitor 30.0
O=[n+]1cc(-c2ccccc2)n([O-])c2c1CCCCC2	Pf growth 96h 14.7µM, Cycloheximide cs 15.6
CCOC(=O)N1C/C(=C\c2ccccc2)C(=O)/C(=C/c2ccccc2)C1	Pf growth 96h inconclusive, Cycloheximide cs 41.4, Shiga inhibitor 23.6, Pf growth 48h 4.65µM
COc1cccc(NC(=O)CCC2CCN(C(=O)c3cncs3)CC2)c1	Pf growth 96h inconclusive, Pf growth 48h inconclusive
